The values that follow come from PubChem BioAssay (NCI).

Common to all, as to test: NCI-60 one-dose screen, 48 h (100 = growth as untreated, 0 = no growth, -100 = all killed)
For one experiment, the system named is BT-549 breast. To be noted: 10 µM unless noted.
For another experiment, the system named is MDA-MB-435 melanoma. To be noted: 10 µM unless noted.
A further experiment relates to SW-620 colon. To be noted: 10 µM unless noted.
Another experiment deals with MCF7 breast. To be noted: 10 µM.
Another experiment deals with HCT-116 colon. To be noted: 10 µM unless noted.
In another experiment the test system is HCC-2998 colon. To be noted: 10 µM unless noted.
A further experiment relates to KM12 colon. To be noted: 10 µM unless noted.

SMILES strings stand for the structures. Compounds without any hit were thinned out: in the full panel of roughly 83,000, 20% have a hit.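 For each line, cells grew in 96-well plates with the test compound present at a single concentration for 48 hours.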 A number with no mark means an inactive call. The source made the active and inactive calls. The calls were made as follows: active = growth percent below 10; inactive = the rest.

Turning to `O=C(Nc1ccc(F)c(Cl)c1)Nc1ccc(Cl)c(Cl)c1`, the growth in the experiment with BT-549 breast is 64%; with MDA-MB-435 melanoma, -7.47% (active); in the experiment with SW-620 colon it was 35%; with MCF7 breast, 55.1%; with HCT-116 colon it was 50.6%; with HCC-2998 colon, 94.6%. In the experiment on KM12 colon, the growth was 51.6%.

For `COc1cc(C2C(C#N)=C(N)OC3=C2C(=O)c2ccccc2C3=O)cc(OC)c1O` (centres undefined), the growth in the experiment with BT-549 breast was 57.7%; in the experiment on MDA-MB-435 melanoma, -31% (active); in the experiment with SW-620 colon, 13.4%; with MCF7 breast, 20%; with HCT-116 colon, 22.5%; in the experiment with HCC-2998 colon, 45%. The growth with KM12 colon was 14%.

Take `CCCCC1COc2cccc3c2N1C=C/C3=C\C(=O)N(C)c1ccccc1` (centres undefined): the growth with BT-549 breast was 50.8%; in the experiment with MDA-MB-435 melanoma it was 69%; in the experiment on SW-620 colon, 73.4%; in the experiment with MCF7 breast it was 66.7%; in the experiment with HCT-116 colon it was 36.1%; in the experiment with HCC-2998 colon, 71.1%. The growth in the experiment on KM12 colon is 65.2%.

For the molecule `C1=CC2(C=C1)OC21CCC2(C=CC3(C2)OC3C2CCCCC2)CC1` (centres undefined), the growth was 107% with BT-549 breast; 97.4% in the experiment on MDA-MB-435 melanoma; 109% in the experiment with SW-620 colon; 106% in the experiment with MCF7 breast; 101% in the experiment on HCT-116 colon; 105% in the experiment on HCC-2998 colon. Besides, the growth with KM12 colon was 105%.

Consider `CN1CCN(Cc2ccc(C(=O)Nc3cncc(C#Cc4cnc(N)c5ccccc45)c3)cc2C(F)(F)F)CC1`, for which the growth with BT-549 breast was 72%; in the experiment with MDA-MB-435 melanoma, -89.2% (active); in the experiment on SW-620 colon it was -66.3% (active); in the experiment on MCF7 breast, -68.3% (active); with HCT-116 colon it was -84.5% (active); in the experiment with HCC-2998 colon, -52.6% (active). Further, in the experiment with KM12 colon, the growth was -70.4% (active).

Turning to `COc1ccc(-c2cn[nH]c2-c2cc(OC)c(OC)c(OC)c2)cc1OCc1ccccc1`, the growth with BT-549 breast was 60%; with MDA-MB-435 melanoma, -61.8% (active); in the experiment on SW-620 colon, 26.6%; in the experiment with MCF7 breast it was 17.2%; in the experiment on HCT-116 colon, 17.6%; in the experiment with HCC-2998 colon, 34.8%. For the same molecule, the growth with KM12 colon was 14.7%.

For `CNCCNc1nc2ccccc2c2c(=O)c3cc(F)ccc3sc12`, the growth in the experiment on BT-549 breast was 82.4%; with MDA-MB-435 melanoma, -61.1% (active); with SW-620 colon, -63.3% (active); with MCF7 breast, -44.5% (active); in the experiment on HCT-116 colon, 0.271% (active); in the experiment on HCC-2998 colon it was -41.8% (active). The growth in the experiment with KM12 colon was -33.8% (active).

In the case of `O=S(=O)(c1ccc(NC(=S)NC23CC4CC(CC(C4)C2)C3)cc1)N1CCCCC1`, the growth in the experiment with BT-549 breast was 93.8%; in the experiment on MDA-MB-435 melanoma, 96%; in the experiment with SW-620 colon it was 55.8%; in the experiment with MCF7 breast it was 94.2%; in the experiment with HCT-116 colon it was 50.5%; in the experiment with HCC-2998 colon it was 114%. Further, the growth in the experiment on KM12 colon is 24.7%.

Consider `CC[C@@H](C)[C@H](NC(=O)Cn1cc(CNC(=O)[C@@H](NC(=O)OCc2ccccc2)C(C)C)nn1)C(=O)O`, for which the growth with BT-549 breast is 107%; in the experiment with MDA-MB-435 melanoma it was 102%; with SW-620 colon, 105%; in the experiment on MCF7 breast, 100%; in the experiment on HCT-116 colon, 107%; with HCC-2998 colon, 101%. Besides, the growth in the experiment on KM12 colon was 109%.

Turning to `Cc1ccc(Cn2c(N3CCC(C(=O)NCc4cccs4)CC3)nc3ccccc32)cc1`, the growth in the experiment with BT-549 breast was 75%; with MDA-MB-435 melanoma it was 90%; in the experiment with SW-620 colon, 93.6%; with MCF7 breast, 95.2%; with HCT-116 colon, 58.1%; with HCC-2998 colon, 90.1%. In addition, the growth with KM12 colon is 54.8%.

As for `COc1ccc2sc3c(NCCCN)nc4ccccc4c3c(=O)c2c1`, the growth is 82.1% in the experiment with BT-549 breast; -79% (active) in the experiment on MDA-MB-435 melanoma; -75% (active) in the experiment on SW-620 colon; -74.2% (active) in the experiment on MCF7 breast; -84.1% (active) in the experiment on HCT-116 colon; -67.1% (active) in the experiment with HCC-2998 colon. Moreover, the growth with KM12 colon is -54.6% (active).

Turning to `O=C(Nc1ccc(N2CCNCC2)cc1)c1[nH]ncc1Nc1cc(Oc2ccccc2)ncn1`, the growth in the experiment with BT-549 breast was 17.5%; with MDA-MB-435 melanoma, 35.8%; with SW-620 colon it was -65.5% (active); in the experiment on MCF7 breast it was -0.204% (active); with HCT-116 colon, -33.6% (active); with HCC-2998 colon, -18.1% (active). The growth in the experiment with KM12 colon was -78% (active).

On to `c1ccc(CNc2nc(Nc3ccccc3)nc3ccccc23)cc1`, for which the growth in the experiment with BT-549 breast is 89.2%; in the experiment with MDA-MB-435 melanoma, 11.7%; in the experiment with SW-620 colon, 56.1%; in the experiment with MCF7 breast, 56.9%; in the experiment with HCT-116 colon, 58.2%; in the experiment on HCC-2998 colon it was 37.2%. Besides, in the experiment on KM12 colon, the growth is 71.8%.

As for `O=C(NC1CCN(Cc2ccccc2)CC1)c1cc2nc(-c3ccc(Cl)s3)cc(C(F)(F)F)n2n1`, the growth with BT-549 breast was 66%; with MDA-MB-435 melanoma, -82% (active); in the experiment with SW-620 colon it was -6.12% (active); with MCF7 breast, -68.2% (active); in the experiment on HCT-116 colon it was 28%; in the experiment on HCC-2998 colon it was 84.2%. Moreover, in the experiment with KM12 colon, the growth is 37.1%.

As to `COc1ccc2c(c1)C=C1CSCC3=Cc4cc(OC)ccc4OC13O2`, the growth is 30.8% with BT-549 breast; -40% (active) in the experiment on MDA-MB-435 melanoma; 33.2% in the experiment on SW-620 colon; 19.7% in the experiment with MCF7 breast; 9.24% (active) in the experiment with HCT-116 colon; 9.67% (active) in the experiment on HCC-2998 colon. Besides, in the experiment on KM12 colon, the growth is 16.6%.

Consider `COc1cc(C(=O)O/N=C(\N)Cc2cccc3ccccc23)cc(OC)c1OC`, for which the growth with BT-549 breast was 56.4%; with MDA-MB-435 melanoma, -85.2% (active); in the experiment with SW-620 colon, -76.7% (active); in the experiment on MCF7 breast it was -85.7% (active); in the experiment on HCT-116 colon it was -71.4% (active); with HCC-2998 colon, -82.5% (active). Besides, in the experiment with KM12 colon, the growth is -68.4% (active).

On to `Cc1c(-c2noc(-c3ccc([N+](=O)[O-])cc3)n2)no[n+]1[O-]`, for which the growth in the experiment on BT-549 breast is 95.7%; in the experiment with MDA-MB-435 melanoma, 106%; in the experiment with SW-620 colon, 97.5%; in the experiment on MCF7 breast it was 55.2%; in the experiment with HCT-116 colon, 87.5%; in the experiment on HCC-2998 colon it was 102%. Also, the growth in the experiment on KM12 colon was 92.2%.
